Screening data deposited in PubChem by several laboratories.
Rows were chosen to be rich in hits. Some 4.5% of all compounds tested hit in one or more screens of this group.
EBNA-1 inhibitor: EBNA-1 DNA-binding inhibitors, primary screen, biochemical, fluorescence polarization; inhibition, % at 14.8 µM; hit rate 0.34% among 300,000; AID 1950, 2009; in the data active = inhibition above about 28%
ZTA DNA inh: blocks Epstein-Barr virus ZTA, an EBNA-1 counter-screen | hit rate 0.15% among 320,000 | AID 2234 | ZTA-DNA binding, fluorescence polarization | P03206 | inhibition, % at 11 µM; in the data active = inhibition above about 33%
Target sequence (P03206 whole entry, looked up): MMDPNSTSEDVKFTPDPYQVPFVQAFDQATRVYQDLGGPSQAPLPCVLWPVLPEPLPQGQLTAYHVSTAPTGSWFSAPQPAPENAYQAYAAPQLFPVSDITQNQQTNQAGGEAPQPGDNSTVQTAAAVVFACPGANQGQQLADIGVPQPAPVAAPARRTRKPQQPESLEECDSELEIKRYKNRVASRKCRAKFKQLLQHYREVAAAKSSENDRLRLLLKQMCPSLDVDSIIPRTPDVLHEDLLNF
dFosB act: activators of delta FosB homodimer, primary screen, biochemical, fluorescence polarization, TAMRA-CDK5 oligo, single point | activation, % at 25 µM | Protein FosB (Mus musculus), P13346 | purified delta FosB; percent of positive-control signal above neutral wells | hit rate 0.99% among 340,000;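 active = mean activation above about 17%, with every replicate also reaching it, limit read from the data, passing the limit was not always enough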
Target sequence (P13346 whole entry, looked up): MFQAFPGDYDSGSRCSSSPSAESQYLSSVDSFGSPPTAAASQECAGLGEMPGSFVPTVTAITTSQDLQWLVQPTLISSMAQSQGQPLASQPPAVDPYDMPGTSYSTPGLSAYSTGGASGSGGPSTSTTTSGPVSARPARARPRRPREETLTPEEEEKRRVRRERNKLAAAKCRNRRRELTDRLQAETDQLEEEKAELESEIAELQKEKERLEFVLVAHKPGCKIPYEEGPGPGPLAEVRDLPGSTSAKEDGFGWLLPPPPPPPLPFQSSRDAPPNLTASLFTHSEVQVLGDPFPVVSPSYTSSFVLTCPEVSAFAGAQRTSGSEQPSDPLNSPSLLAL
GRIN3A LBD mod: binders of NR3A ligand-binding domain, primary screen, biophysical, differential scanning fluorimetry, uHTS. NR3A LBD differential scanning fluorimetry, Tm shift; 0% = protein alone, 100% = glycine-bound protein. Tm shift relative to glycine control, % at 25 µM. hit rate 2.5% among 340,000. AID 1259313, 2017;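 active = melting temperature shift of at least 10% of the positive control shift, at one fixed dose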
TPT1 inhibitor: Candida albicans TPT1 enzyme inhibitors, primary screen, biochemical, fluorescence polarization. recombinant caTPT1, FP RNA substrate dephosphorylation. inhibition, % at 5 µM. tRNA 2'-phosphotransferase TPT1 (Candida albicans SC5314). AID 1962, 2009. hit rate 0.81% among 300,000;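 active = inhibition above the mean of all tested compounds plus 3 SD, set per screening campaign, cut at about 24% in these data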;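 also: plate controls were DMSO alone for no effect and ferristatin control at 100 nM for full effect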
Rpn11 block: Rpn11 (PSMD14) deubiquitinase inhibitors, primary screen, biochemical, fluorescence polarization, uHTS; 26S proteasome non-ATPase regulatory subunit 14 (Homo sapiens), O00487; human 26S proteasome, Ub4-pepOG fluorescence polarization; 20S core pre-blocked with epoxomicin; inhibition, % at 20 µM; hit rate 0.59% among 360,000; AID 588493, 2011;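 active = inhibition at 20 µM, scaled to each plate's controls, above about 33%, limit read from the data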
Active calls of the source: *; x = not tested or not shown.

SMILES	EBNA-1 inhibitor	ZTA DNA inh	dFosB act	GRIN3A LBD mod	TPT1 inhibitor	Rpn11 block
CCOc1ccc(C(=O)NC2CCCCCCC2)cc1	-5	8	1	-1	-3	-1
COc1ccc(N2CCCC2)c(NC(=O)c2ccc(Br)o2)c1	-6	-4	4	3	-20	-4
CCN(CC)S(=O)(=O)c1cc(C(=O)OCC(=O)Nc2c(F)cccc2F)ccc1F	-1	-19	-5	-2	-2	-4
Cn1ncc(Br)c1C(=O)Nc1ccc(Cl)cn1	11	3	3	13*	-4	-4
Cc1ccc(S(=O)(=O)N2CCOCC2)cc1NC(=O)COC(=O)/C=C/c1ccc(F)cc1	x	x	81*	3	x	-2
COc1cc(OC)c2ccc(=O)oc2c1C(CCN1CCCC1)c1ccc2c(c1)OCO2 (stereo not given)	-7	-11	8	0	0	-3
CCN(CC)S(=O)(=O)c1cc(C(=O)OCC(=O)Nc2cccc(Br)c2)ccc1F	-3	9	2	18*	0	-10
Cc1ccc(NS(=O)(=O)c2cc(C(=O)N(C)C3CCN(C)CC3)ccc2Cl)cc1Cl	x	x	4	0	x	-3
O=C1Nc2cc3c(cc2C1=O)sc1ccccc13	1	-4	x	-2	0	7
Cc1[nH]n2c(=O)cc(-c3ccc([N+](=O)[O-])cc3)nc2c1-c1ccccc1	-1	3	-7	14*	-1	10
CSc1ccccc1NC(=O)Nc1ccc(F)c(Cl)c1	-3	-3	-7	42*	-1	14
Cc1ccc(S(=O)(=O)Nc2ccc3c(c2)nc2n3CCN(Cc3ccccc3)C2)cc1	7	12	5	-1	2	9
CN(C)/C=N/C(=S)Nc1ccc(Cl)cc1Cl	2	10	0	-2	-4	1
CC(C)c1ccc(/C=N/NC(=O)c2cc(-c3cccc([N+](=O)[O-])c3)n[nH]2)cc1	-4	-5	-2	4	3	10
Cc1ccc(OCC(=O)NN=C2C3CC4CC(C3)CC2C4)cc1	x	-1	-10	0	x	-4
CCOC(=O)C1=C(C)N=c2sc(=Cc3ccc(OCC(=O)O)cc3)c(=O)n2C1c1ccc(SC)cc1 (stereo not given)	x	x	x	x	x	45*
COc1ccccc1NC(=O)c1ccc(NC(=O)COC(=O)C2(C)CC2(Cl)Cl)cc1 (stereo not given)	-1	9	5	25*	-5	8
COc1ccc([C@H]2C[C@H](O)[C@@H](n3cc(C4CC4)nn3)CN2C(=O)C2CCCCC2)cc1	x	x	x	x	x	-1
O=C(Nc1nc(-c2cccs2)cs1)c1ccco1	-3	5	-10	-1	2	1
O=C1NCCCc2c1no[n+]2[O-]	0	-4	-9	11*	2	-9
COc1cccc(CN2CCC(Oc3ccc(C(=O)N4CCCCC4)cc3)CC2)c1O	6	-12	-5	2	-1	5
O=C(Nc1ccc(-c2cn3ccsc3n2)cc1)C1CC1	-9	9	-2	15*	1	-4
Nc1nonc1-n1nnc(C(=O)N/N=C/c2cccnc2)c1CSc1ccccc1	-17	8	-12	19*	1	-4
O=C1CC(/C=C/c2ccco2)=Nc2ccccc2N1	8	3	-8	2	-4	-33
COc1cc2c(cc1OC)CN(C(=O)CCOc1ccccc1C)CC2	-10	15	-8	2	-1	-1
SMILES	EBNA-1 inhibitor	ZTA DNA inh	dFosB act	GRIN3A LBD mod	TPT1 inhibitor	Rpn11 block
C/C(=N\Nc1nc2ccccc2[nH]1)c1ccc(Cl)s1	-12	-10	10	16*	0	6
CCn1c(O)c(/C=C2\C=NN=C2c2ccc(C)cc2)sc1=S	-14	-2	-1	12*	5	27
Cc1cc2n(n1)C(c1c[nH]c3ccccc13)Nc1ccccc1-2 (stereo not given)	0	0	-5	32*	-3	6
C[C@@H]1CN([C@H](C)CO)C(=O)CCCn2nncc2CO[C@@H]1CN(C)C(=O)c1ccc(N2CCN(C)CC2)cc1	x	x	x	x	x	-2
COc1ccc([C@H]2CC(=O)C=C(c3ccc(F)cc3OCc3ccccc3)C2)cc1OC	x	-5	3	12*	x	-10
CCC(C(=O)OCC(=O)Nc1cc(Cl)cc(Cl)c1)c1ccccc1 (stereo not given)	-12	-5	-10	12*	1	-3
CCOc1ccc(-n2c(=O)c3sccc3n(Cc3cccc([N+](=O)[O-])c3)c2=O)cc1	-6	10	-3	-3	1	-5
COC(=O)[C@]1(C)N[C@H](CN(C)C(=O)NC(C)C)[C@@H]2C(=O)N(C)C(=O)[C@@H]21	x	x	0	2	x	-2
C#CCOCCOCCOCCNc1nc(N2CCOCC2)nc(N2CCN(C(=O)CCCCCCCCCCNC(=O)[C@@H](CCC(=O)O)n3cc(CCCCCN)nn3)CC2)n1	10	13	0	0	-3	-22
C[C@]12CCC(O)CC1CCC1C2CC[C@]2(C)C(c3cc(C(F)(F)F)n[nH]3)CCC12 (stereo not given in full)	-3	8	-7	24*	1	4
Cc1cnc(C(=O)OCC(=O)Nc2cc(S(=O)(=O)N3CCOCC3)ccc2Cl)cn1	x	x	1	-1	x	-6
COc1ccc(Nc2nc(-c3ccccc3)nc3ccccc23)cc1	15	13	-6	34*	1	-1
CCOC(=O)c1sc(NC(=O)c2c(CC)noc2C)nc1C	x	1	-7	19*	x	3
Cc1ccsc1/C=N/n1c(C2CCCCC2)n[nH]c1=S	2	0	-1	8	1	-2
O=[N+]([O-])c1ccc(C(O)CNC(=S)Nc2ccccc2)cc1 (stereo not given)	-1	-10	-4	12*	-2	4
O=C(Nc1ccc(Cl)c(Cl)c1)Nc1ccon1	3	15	-4	28*	-2	0
CN1CCN(CC(=O)Nc2ccc([N+](=O)[O-])cc2Br)CC1	-3	16	-1	-3	2	-2
Cc1ccc(NC(=O)COC(=O)C2CCN(c3ccc(C(F)(F)F)cn3)CC2)cc1C	0	-8	-14	12*	-1	5
CN1C(C(=O)NCc2ccccc2)CC2Cn3c(nc4cc5ccccc5cc43)C21 (stereo not given)	1	5	1	12*	2	-5
CC(=O)Nc1ccc(S(=O)(=O)N2CCCN(S(=O)(=O)c3ccc(NC(C)=O)cc3)CC2)cc1	4	8	1	11*	1	1
O=C1COc2ccc(C(=O)CSc3nnc(Cc4ccccc4)o3)cc2N1	20	6	-1	2	1	7
COc1ccc(S(=O)(=O)N2CCC(C(=O)NCc3cccc(OC)c3)CC2)cc1	11	-3	-8	1	-4	-13
COc1ccc(CC(=O)NNC2=Nc3cccc4cccc2c34)cc1OC	-4	-25	1	-3	-3	5
